Assay outcomes from PubChem BioAssay.
This is a sample that favours compounds with a hit; in the whole collection about 19% have one here.
TDP1 cell noCPT: qHTS for Inhibitors of human tyrosyl-DNA phosphodiesterase 1 (TDP1): qHTS in cells in absence of CPT; DT40 Tdp1-/- hTDP1 cells, no CPT, ATP luminescence, 48 h; Potency, µM (top dose mostly 46.2 µM), for the others: at the highest dose activity change, negative = growth inhibition, hits mostly inhibitors; 420,000 compounds, 15% hits; AID 686978, 2013; note: potency is the fitted concentration of half-maximal effect; % is set by controls: 0 for no effect and ±100 for the full control effect; nearly all actives have a fitted effect of over 55% in size
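A cellular qHTS used chicken DT40 cells lacking endogenous Tdp1 but carrying stably transfected human TDP1. Compounds were applied without camptothecin, and cell growth kinetics were judged by ATP-dependent luminescence after ≥48 hr.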
IL-1B inflam inh: inhibitors of inflammasome signaling (IL-1 beta secretion); AID 743279; THP-1 LPS/ATP IL-1B secretion, AlphaLISA, 16 h; stronger effect = lower value; activity change, % at 57.5 µM; 360,000 compounds, 4.7% hits; in the data active = activity change below about -50%; inconclusive = mostly about -30% to -49%; note: % is set by controls: 0 for no effect and ±100 for the full control effect
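Secreted IL-1B measured by AlphaLISA bead assay after 16 h compound exposure of THP-1 cells; compounds (final up to 57.5 uM) added 1 h before LPS (250 ng/mL) and ATP (1.25 mM) stimulation; lower signal means less secretion.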
TDP1 inh: TDP1 (human) enzyme inhibition | Potency, µM (highest dose often 130 µM), without a hit: at the highest dose activity change, negative = inhibition, usual class: inhibitors | Q9NUW8 | recombinant TDP1, AlphaScreen DNA substrate cleavage | AID 485290 | 350,000 compounds, 0.28% hits; note: potency is the fitted concentration of half-maximal effect; % is set by controls: 0 for no effect and ±100 for the full control effect; nearly all actives have a fitted effect of over 40% in size
Target sequence (Q9NUW8 whole entry, looked up): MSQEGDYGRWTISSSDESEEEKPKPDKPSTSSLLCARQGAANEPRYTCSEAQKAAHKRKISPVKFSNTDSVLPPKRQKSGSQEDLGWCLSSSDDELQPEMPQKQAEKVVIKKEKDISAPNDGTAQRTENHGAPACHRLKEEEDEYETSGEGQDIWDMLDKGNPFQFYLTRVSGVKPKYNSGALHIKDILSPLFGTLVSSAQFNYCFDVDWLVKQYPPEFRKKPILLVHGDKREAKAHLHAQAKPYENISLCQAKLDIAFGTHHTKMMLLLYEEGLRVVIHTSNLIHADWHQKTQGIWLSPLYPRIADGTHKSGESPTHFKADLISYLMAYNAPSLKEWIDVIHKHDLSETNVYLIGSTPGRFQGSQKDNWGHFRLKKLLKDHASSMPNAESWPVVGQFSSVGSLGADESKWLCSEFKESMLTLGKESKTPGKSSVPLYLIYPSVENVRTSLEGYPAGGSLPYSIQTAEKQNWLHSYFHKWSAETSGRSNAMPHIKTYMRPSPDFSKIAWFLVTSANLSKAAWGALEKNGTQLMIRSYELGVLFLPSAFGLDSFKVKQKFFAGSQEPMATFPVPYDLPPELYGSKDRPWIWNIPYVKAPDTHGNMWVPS
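Recombinant human Tdp1 (E. coli-expressed, 1 nM final) preincubated with compounds 15 min at room temperature, then 5'-biotin/3'-phosphotyrosine-FITC DNA substrate (15 nM final) added for 5 min. AlphaScreen beads (10 ug/ml final) added 10 min; cleavage lowers signal.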
HepG2 tox-1: HepG2 cytotoxicity, counter-screen for TGF-b inhibitors; HepG2 CAGA-GFP viability, ATP luminescence, 18 h; Potency, µM (highest dose often 46.1 µM), for inactives: at the top dose activity change, negative = cytotoxicity, actives largely listed as cytotoxic; 410,000 compounds, 0.76% hits; AID 588856; note: potency is the fitted concentration of half-maximal effect
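CellTiter-Glo luminescence gave cytotoxicity after 18 hours at 37 degrees C. The cells were HepG2 CAGA-GFP in 1% FBS DMEM, stimulated with 500 pg/mL TGF-beta after compound addition. %Activity was normalised to no-cell wells (complete cell-killing) and DMSO (no toxicity), and curves were fitted and classified.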
TGFb inhibitor: blocks TGF-b signaling; HepG2 CAGA-GFP TGF-b/SMAD3 reporter, GFP fluorescence, 18 h; TGF-beta stimulated, 500 pg/mL final; Potency, µM (titrated, usually from 46.1 µM), without a hit: at the top dose activity, negative = inhibition, actives largely listed as inhibitors; 410,000 compounds, 1.2% hits; note: potency is the fitted concentration of half-maximal effect; % is set by controls: 0 for no effect and ±100 for the full control effect; nearly all actives have a fitted effect of over 65% in size
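Smad-responsive CAGA-GFP expression was quantified in HEPG2 cells exposed to compounds and 500 pg/mL final TGF-beta for 18 h at 37 degrees C; unstimulated wells defined full inhibition.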
TDP1 cell CPT: growth inhibition of DT40 Tdp1-/-;hTDP1 cells with camptothecin (screen for TDP1 inhibitors); chicken DT40 Tdp1-/-;hTDP1 cells + 20 nM CPT, ATP luminescence, 48 h; Potency, µM (series often up to 46.2 µM), for the others: at the highest dose activity change, negative = growth inhibition, actives largely listed as inhibitors; 420,000 compounds, 12% hits; note: potency is the fitted concentration of half-maximal effect; % is set by controls: 0 for no effect and ±100 for the full control effect; nearly all actives have a fitted effect of over 55% in size
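Cell growth measured by CellTiter-Glo luminescence after a minimum 48 h, 37 C compound exposure with 20 nM CPT in Tdp1-knockout DT40 cells stably expressing hTDP1, seeded 400/well; qHTS titration format.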
TGFb confirm: TGF-b pathway inhibition, cherry-pick retest; shares compounds with TGFb inhibitor; HepG2 CAGA-GFP TGF-b reporter, GFP fluorescence, 18 h; cells stimulated with TGF-beta, 500 pg/mL; Potency, µM (doses to about 46.1 µM), for the others: at the top dose activity, negative = inhibition, actives largely listed as inhibitors; 1,600 compounds, 63% hits; AID 720534; note: potency is the fitted concentration of half-maximal effect; % is set by controls: 0 for no effect and ±100 for the full control effect; nearly all actives have a fitted effect of over 65% in size
HepG2 tox-2: toxic to HepG2 cells in TGF-b counterscreen. shares compounds with TGFb inhibitor. HepG2 CAGA-GFP viability, ATP luminescence, 18 h; cells stimulated with TGF-beta, 500 pg/mL. Potency, µM (doses to about 46.1 µM), without a hit: at the highest dose activity, negative = cytotoxicity, most hits filed as inhibitors. 1,600 compounds, 27% hits; note: potency is the fitted concentration of half-maximal effect; % is set by controls: 0 for no effect and ±100 for the full control effect; nearly all actives have a fitted effect of over 70% in size
TGFb CCL64 inh: blocks TGF-b signaling in CCL64 reporter cells. AID 720536. Potency, µM (series often up to 46.1 µM), inactives show at the top dose activity, negative = inhibition, most hits filed as inhibitors. CCL64 CAGA-GFP reporter, TGF-b stimulated, GFP fluorescence, 18 h. 1,600 compounds, 41% hits. shares compounds with TGFb inhibitor; note: potency is the fitted concentration of half-maximal effect; nearly all actives have a fitted effect of over 65% in size
TGFb COP inh: validation of TGF-b inhibitors in HepG2 COP promoter reporter | HepG2 COP-GFP TGF-b reporter, GFP fluorescence, 18 h; cells stimulated by added recombinant TGF-beta | Potency, µM (top dose mostly 46.1 µM), inactives show at the top dose activity, negative = inhibition, actives largely listed as inhibitors | shares compounds with TGFb inhibitor | 1,600 compounds, 3% hits; note: potency is the fitted concentration of half-maximal effect; nearly all actives have a fitted effect of over 70% in size
Starred values were filed as active, the others as inactive. Unless noted, calls come from the whole dose curve; as a rule, active = well fitted curve in the direction sought with a large enough effect; inconclusive = small, poorly fitted or top-dose-only effect, or another doubt; inactive = no such curve, though single readings can be large; an effect the other way counts as inactive or inconclusive.

Results for CC(C)C[C@@H](CN1CCCC1CN1C(=S)NC[C@@H]1Cc1ccc(O)cc1)N1C[C@H](Cc2ccc(O)cc2)N(CC2CCCCCC2)C1=S (some centres undefined) ?
TDP1 cell noCPT: 8.2µM*; IL-1B inflam inh: -83*; HepG2 tox-1: -111%; TGFb inhibitor: 5.6µM*; TDP1 cell CPT: 15µM*; TGFb confirm: 21µM*; HepG2 tox-2: inconclusive; TGFb CCL64 inh: 13µM*; TGFb COP inh: inconclusive

What do the screens show for `CC(C)C[C@@H](CN1CCCC1CN1C(=S)NC[C@@H]1Cc1ccc(O)cc1)N1C[C@H](Cc2ccccc2)N(CC2CCCCCC2)C1=S` (some centres undefined)?
TDP1 cell noCPT: 23µM*; IL-1B inflam inh: 1; HepG2 tox-1: -7%; TGFb inhibitor: 16µM*; TDP1 cell CPT: inconclusive; TGFb confirm: 10µM*; HepG2 tox-2: inconclusive; TGFb CCL64 inh: 2.1µM*; TGFb COP inh: 31%

What do the screens show for `COc1cc(NC(=O)CN2C(=O)C(C)N(c3ccc(C)cc3)C2=O)cc(OC)c1` (centres undefined)?
TDP1 cell noCPT: -12%; IL-1B inflam inh: -10; HepG2 tox-1: -15%; TGFb inhibitor: 2%; TDP1 cell CPT: -8%

How did Cc1ccccc1NC(=O)COC(=O)/C=C/c1cn(-c2ccccc2)nc1-c1cccnc1 do in these assays?
TDP1 cell noCPT: inconclusive; IL-1B inflam inh: 10; TDP1 inh: -6%; HepG2 tox-1: 9%; TGFb inhibitor: -16%; TDP1 cell CPT: -1%

What do the screens show for `CCCNC(=O)Cn1c(=O)c2cccn2c2cccnc21`?
TDP1 cell noCPT: -6%; TDP1 inh: 5%; HepG2 tox-1: -5%; TGFb inhibitor: 0%; TDP1 cell CPT: -7%

How did Cc1cccc(N(CC(=O)NC(C)(C)C)C(=O)CCC(=O)Nc2ccccn2)c1 do in these assays?
TDP1 cell noCPT: -1%; IL-1B inflam inh: 5; HepG2 tox-1: -7%; TGFb inhibitor: 9%; TDP1 cell CPT: 6%
